ATG4B inh: ATG4B protease inhibitors, primary screen, biochemical, fluorescence, uHTS; ATG4B cleavage of LC3-PLA2, NBD-HPC fluorescence, 1 h; inhibition, % at 8.33 µM; hit rate 0.51% among 340,000; Cysteine protease ATG4B (Homo sapiens), Q9Y4P1; AID 504462, 2011; in the data active = inhibition above about 40%
pPAFAH inh: pPAFAH enzyme inhibitors, primary screen, biochemical, fluorescence polarization, human; recombinant pPAFAH, FP-rhodamine probe fluorescence polarization; inhibition, % at 3.39 µM; hit rate 1.5% among 330,000;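 active = inhibition above the mean inhibition across the screen plus 3 SD, cut at about 25% in these data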;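 note: inhibitors block binding of the rhodamine activity-based probe so polarization drops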
Target sequence (Q13093 whole entry, looked up): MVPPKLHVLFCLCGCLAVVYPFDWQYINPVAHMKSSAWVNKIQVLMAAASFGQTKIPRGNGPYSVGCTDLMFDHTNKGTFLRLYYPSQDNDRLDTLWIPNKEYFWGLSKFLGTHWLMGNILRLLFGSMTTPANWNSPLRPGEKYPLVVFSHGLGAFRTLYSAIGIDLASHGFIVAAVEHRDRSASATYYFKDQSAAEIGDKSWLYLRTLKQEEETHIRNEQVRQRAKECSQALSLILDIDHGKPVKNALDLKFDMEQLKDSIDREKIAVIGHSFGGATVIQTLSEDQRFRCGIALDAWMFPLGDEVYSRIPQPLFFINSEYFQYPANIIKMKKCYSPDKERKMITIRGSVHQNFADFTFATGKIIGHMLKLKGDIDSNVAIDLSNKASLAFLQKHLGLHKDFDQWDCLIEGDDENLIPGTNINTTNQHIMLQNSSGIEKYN
PAFAH1B2 inh: PAFAH1B2 enzyme inhibitors, primary screen, biochemical, fluorescence polarization, human | hit rate 1.2% among 340,000 | AID 492953, 2010 | inhibition, % at 3.39 µM | Platelet-activating factor acetylhydrolase IB subunit alpha2 (Homo sapiens), P68402 | recombinant PAFAH1B2, FP-rhodamine activity probe;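 active = inhibition above the mean of all tested compounds plus 3 SD, cut at about 24% in these data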
DAGLB inh: DAGLB lipase inhibitors, primary screen, biochemical, fluorescence, HTS; AID 504411, 2011; hit rate 0.059% among 340,000; Diacylglycerol lipase-beta (Homo sapiens), Q8NCG7; HEK293T DAGLB membrane lysate, EnzChek fluorogenic substrate; inhibition, % at 5.17 µM; in the data active = inhibition above about 34%
PAFAH2 FP inh: PAFAH2 enzyme inhibitors, primary screen, biochemical, fluorescence polarization, human; Platelet-activating factor acetylhydrolase 2, cytoplasmic (Homo sapiens), Q99487; recombinant PAFAH2, FP-rhodamine activity probe; inhibition, % at 3.39 µM; hit rate 0.99% among 340,000; AID 492956, 2010;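 active = inhibition above the mean over all tested compounds plus 3 SD, cut at about 30% in these data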;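 note: inhibitors block probe labeling of enzyme so polarization drops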
PAFAH1B3 inh: PAFAH1B3 enzyme inhibitors, primary screen, biochemical, fluorescence polarization, human. Platelet-activating factor acetylhydrolase IB subunit alpha1 (Homo sapiens), Q15102. recombinant PAFAH1B3, FP-rhodamine probe. inhibition, % at 3.39 µM. hit rate 0.28% among 340,000. AID 492972, 2010;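 active = inhibition above the screen-wide average of all tested compounds plus 3 SD, cut at about 25% in these data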
Target sequence (Q15102 whole entry, looked up): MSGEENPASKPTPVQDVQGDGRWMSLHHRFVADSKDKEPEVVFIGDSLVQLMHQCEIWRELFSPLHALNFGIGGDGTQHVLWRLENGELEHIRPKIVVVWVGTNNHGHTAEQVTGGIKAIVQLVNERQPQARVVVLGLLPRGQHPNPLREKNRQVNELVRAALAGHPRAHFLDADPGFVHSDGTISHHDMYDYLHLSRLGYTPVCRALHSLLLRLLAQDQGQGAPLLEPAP
pPAFAH FP conf: pPAFAH (PLA2G7) enzyme inhibitors, confirmation, biochemical, fluorescence polarization, human. shares compounds with pPAFAH inh. recombinant pPAFAH, FP-Rh probe fluorescence polarization. inhibition, % at 3.39 µM. hit rate 72% among 2,300;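 active = mean inhibition of the triplicate above the hit cutoff set for the earlier primary screen, cut at about 25% in these data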
A number is an active result. Shown are actives, neighbours in structure and some others; about 3% of the full set was active somewhere.

Results for FC(F)(F)c1ccc(N=Cc2sc(N3CCOCC3)nc2-c2ccccc2)cc1 ?
ATG4B inh: inactive; pPAFAH inh: inactive; PAFAH1B2 inh: inactive; DAGLB inh: inactive; PAFAH2 FP inh: inactive; PAFAH1B3 inh: inactive

How did O=C(O)C1Nc2c(O)cccc2C2C=CCC12 (stereo not drawn) do in these assays?
ATG4B inh: inactive; pPAFAH inh: 87.7; PAFAH1B2 inh: 35.8; DAGLB inh: inactive; PAFAH2 FP inh: 50.2; PAFAH1B3 inh: 39.5; pPAFAH FP conf: 42.5

What do the screens show for `CCCCCC(=O)Nc1nc(C)c(-c2csc(Nc3cc(OC)ccc3OC)n2)s1`?
ATG4B inh: inactive; pPAFAH inh: 40; PAFAH1B2 inh: inactive; DAGLB inh: inactive; PAFAH2 FP inh: inactive; PAFAH1B3 inh: inactive; pPAFAH FP conf: 29

How did Cc1cc(C(=O)N2CCN(c3ccc([N+](=O)[O-])cc3)CC2)n[nH]1 do in these assays?
ATG4B inh: inactive; pPAFAH inh: inactive; PAFAH1B2 inh: inactive; DAGLB inh: inactive; PAFAH2 FP inh: inactive; PAFAH1B3 inh: inactive

What do the screens show for `Cc1nc(-c2cccc(S(=O)(=O)N3CCCCC3)c2)cs1`?
ATG4B inh: inactive; pPAFAH inh: inactive; PAFAH1B2 inh: inactive; DAGLB inh: inactive; PAFAH2 FP inh: inactive; PAFAH1B3 inh: inactive

How did S=c1[nH]nc(-c2ccc(Cl)cc2)n1/N=C/C=C/c1ccco1 do in these assays?
ATG4B inh: inactive; pPAFAH inh: 39; pPAFAH FP conf: inactive

Results for Cc1ccc(C(=O)N2CCCC(CCC(=O)N3CCN(c4ccccn4)CC3)C2)cc1C (stereo not drawn) ?
ATG4B inh: inactive; pPAFAH inh: 35; PAFAH1B2 inh: inactive; DAGLB inh: inactive; PAFAH2 FP inh: inactive; PAFAH1B3 inh: inactive; pPAFAH FP conf: inactive

How did Cc1cc([N+](=O)[O-])ccc1Nc1nc2ccccc2n2cnnc12 do in these assays?
ATG4B inh: inactive; pPAFAH inh: 37; PAFAH1B2 inh: inactive; DAGLB inh: inactive; PAFAH2 FP inh: inactive; PAFAH1B3 inh: inactive; pPAFAH FP conf: inactive

What do the screens show for `CSc1ccc(CN2CCN(Cc3ccccc3)C(CCO)C2)cc1` (stereo not drawn)?
ATG4B inh: inactive; pPAFAH inh: inactive; PAFAH1B2 inh: inactive; DAGLB inh: inactive; PAFAH2 FP inh: inactive; PAFAH1B3 inh: inactive

How did CN=c1scc(C)n1/N=C/c1ccc(O)c(O)c1O do in these assays?
ATG4B inh: inactive; pPAFAH inh: 60; PAFAH1B2 inh: inactive; DAGLB inh: inactive; PAFAH2 FP inh: inactive; PAFAH1B3 inh: inactive; pPAFAH FP conf: inactive

How did Oc1ccc(C2C[C@H]3CC[C@@H]2C3)cc1O (stereo partly drawn) do in these assays?
ATG4B inh: inactive; pPAFAH inh: 52; PAFAH1B2 inh: 75; DAGLB inh: inactive; PAFAH2 FP inh: inactive; PAFAH1B3 inh: inactive; pPAFAH FP conf: 32

What do the screens show for `COc1ccc(CNC(=O)COC(=O)c2ccc(C)c(S(=O)(=O)N3CCOCC3)c2)cc1`?
ATG4B inh: inactive; pPAFAH inh: inactive; PAFAH1B2 inh: inactive; DAGLB inh: inactive; PAFAH2 FP inh: inactive; PAFAH1B3 inh: inactive

What do the screens show for `CN=c1scc(-c2cccs2)n1/N=C/c1ccc(O)c(O)c1O`?
ATG4B inh: inactive; pPAFAH inh: 51; PAFAH1B2 inh: inactive; DAGLB inh: inactive; PAFAH2 FP inh: inactive; PAFAH1B3 inh: inactive; pPAFAH FP conf: 65

What do the screens show for `CC(=O)Nc1ccc(S(=O)(=O)N/N=C/c2ccc(C)s2)cc1`?
ATG4B inh: inactive; pPAFAH inh: inactive; PAFAH1B2 inh: inactive; DAGLB inh: inactive; PAFAH2 FP inh: inactive; PAFAH1B3 inh: inactive

How did CCCS(=O)(=O)Nc1ccc(N2CCCCC2)c(S(=O)(=O)Nc2ccccc2OC)c1 do in these assays?
ATG4B inh: inactive; PAFAH1B2 inh: inactive; DAGLB inh: inactive; PAFAH2 FP inh: inactive; PAFAH1B3 inh: inactive

Results for CCOC(=O)c1c(C)n(-c2ccc(C)cc2)c2ccc(OCC(O)CNCC3CCCO3)cc12 (stereo not drawn) ?
ATG4B inh: inactive; pPAFAH inh: 71.4; PAFAH1B2 inh: inactive; DAGLB inh: inactive; PAFAH2 FP inh: inactive; PAFAH1B3 inh: inactive; pPAFAH FP conf: 69.5

Results for O=C(NC1CC1)c1nc(Cn2cc([N+](=O)[O-])cn2)no1 ?
ATG4B inh: inactive; pPAFAH inh: inactive; PAFAH1B2 inh: inactive; DAGLB inh: inactive; PAFAH2 FP inh: inactive; PAFAH1B3 inh: inactive

Results for COc1cc(OC)c(OC)cc1/C=C1\Oc2cc(OCC(=O)N3Cc4ccccc4C[C@H]3C(=O)O)ccc2C1=O ?
ATG4B inh: inactive; pPAFAH inh: 37; PAFAH1B2 inh: inactive; DAGLB inh: inactive; PAFAH2 FP inh: inactive; PAFAH1B3 inh: inactive; pPAFAH FP conf: 44

Results for Cc1ccc(/C=C2\SC(=S)N(/N=C/c3cc([N+](=O)[O-])ccc3O)C2=O)o1 ?
ATG4B inh: 47; pPAFAH inh: 63; PAFAH1B2 inh: 26; DAGLB inh: inactive; PAFAH2 FP inh: 74; PAFAH1B3 inh: 46; pPAFAH FP conf: 56

Results for O=C1CC(N(O)c2ccccc2)C(=O)N1c1ccc(Cl)c(Cl)c1 (stereo not drawn) ?
ATG4B inh: inactive; pPAFAH inh: 49; PAFAH1B2 inh: inactive; DAGLB inh: inactive; PAFAH2 FP inh: inactive; PAFAH1B3 inh: inactive; pPAFAH FP conf: inactive

What do the screens show for `COCCN=c1scc(-c2ccco2)n1/N=C/c1ccc(O)c(O)c1O`?
ATG4B inh: inactive; pPAFAH inh: 64; PAFAH1B2 inh: inactive; DAGLB inh: inactive; PAFAH2 FP inh: inactive; PAFAH1B3 inh: inactive; pPAFAH FP conf: 67

What do the screens show for `COc1ccc(-c2[nH]ncc2N=Nc2ccccc2)cc1`?
ATG4B inh: inactive; pPAFAH inh: 49; PAFAH1B2 inh: inactive; DAGLB inh: inactive; PAFAH2 FP inh: inactive; PAFAH1B3 inh: inactive; pPAFAH FP conf: inactive

What do the screens show for `CCOC(=O)c1sc(NC(=O)Nc2ccccc2Cl)cc1C`?
ATG4B inh: inactive; pPAFAH inh: inactive; PAFAH1B2 inh: inactive; DAGLB inh: inactive; PAFAH2 FP inh: inactive; PAFAH1B3 inh: inactive

What do the screens show for `COc1ccc(C(C)NC(=S)NCc2ccc(F)cc2)cc1OC` (stereo not drawn)?
ATG4B inh: inactive; pPAFAH inh: inactive; PAFAH1B2 inh: inactive; DAGLB inh: inactive; PAFAH2 FP inh: inactive; PAFAH1B3 inh: inactive

How did COc1ccc(-n2c(C)cc(/C=C3\SC(=S)NC3=O)c2C)cc1 do in these assays?
ATG4B inh: inactive; pPAFAH inh: inactive; PAFAH1B2 inh: inactive; DAGLB inh: inactive; PAFAH2 FP inh: inactive; PAFAH1B3 inh: inactive

What do the screens show for `O=C(C1CCCCC1)N1C[C@@H](O)[C@H](n2cc(-c3ccc(F)cc3)nn2)C[C@@H]1c1ccccc1`?
DAGLB inh: inactive

Screening results (PubChem)
